# PubChem BioAssay (NCI)
# The panel holds about 83,000 compounds, 20% with a hit somewhere; the sample as a whole holds those more often.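 48-hour exposure, single concentration, 96-well plates; percent growth endpoint where 0 means no net growth. Active: below 10.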 Unmarked numbers belong to inactive results. Active and inactive are the calls of the source.
# Assays:
# Assay in all cases: NCI-60 one-dose screen, 48 h (100 = growth as untreated, 0 = no growth, -100 = all killed)
# Settings in all cases: 10 µM unless noted
# HCT-15 colon = system: HCT-15 colon
# HT29 colon = system: HT29 colon
# SNB-75 CNS = system: SNB-75 CNS
# SNB-19 CNS = system: SNB-19 CNS
# U251 CNS = system: U251 CNS
# UACC-62 melanoma = system: UACC-62 melanoma
# LOX IMVI melanoma = system: LOX IMVI melanoma
# SK-MEL-28 melanoma = system: SK-MEL-28 melanoma
# SK-MEL-2 melanoma = system: SK-MEL-2 melanoma
# EKVX NSCLC = system: EKVX NSCLC
# SN12C renal = system: SN12C renal
# UO-31 renal = system: UO-31 renal
# TK-10 renal = system: TK-10 renal
# ACHN renal = system: ACHN renal
# CAKI-1 renal = system: CAKI-1 renal
# A498 renal = system: A498 renal
# CCRF-CEM leukemia = system: CCRF-CEM leukemia
# MOLT-4 leukemia = system: MOLT-4 leukemia
# SK-MEL-5 melanoma = system: SK-MEL-5 melanoma
# PC-3 prostate = system: PC-3 prostate
Structure (SMILES),growth (HCT-15 colon),growth (HT29 colon),growth (SNB-75 CNS),growth (SNB-19 CNS),growth (U251 CNS),growth (UACC-62 melanoma),growth (LOX IMVI melanoma),growth (SK-MEL-28 melanoma),growth (SK-MEL-2 melanoma),growth (EKVX NSCLC),growth (SN12C renal),growth (UO-31 renal),growth (TK-10 renal),growth (ACHN renal),growth (CAKI-1 renal),growth (A498 renal) [%],growth (CCRF-CEM leukemia),growth (MOLT-4 leukemia),growth (SK-MEL-5 melanoma),growth (PC-3 prostate) [%]
COc1ccc(-c2nc(N/N=C/c3cccc(Br)c3)nc(N3CCOCC3)c2C#N)cc1,7.3% (active),21.5%,-17.7% (active),93.4%,52.4%,84.4%,91.3%,-8.47% (active),80.1%,90.2%,89.4%,43.5%,90.8%,54.6%,59.6%,45.1,35.6%,46.9%,,
CCCOc1nc(SCCC)nc2c1cnn2-c1ccccc1,108%,83.1%,98.6%,103%,107%,86.8%,110%,122%,,97.3%,98.7%,91.9%,149%,111%,105%,134,92.9%,141%,106%,
COc1ccc(Cn2nc(-c3ccccc3)c3c2CCc2cnoc2-3)cc1,67.6%,84%,65.5%,82.2%,78%,51.5%,72.8%,84.8%,111%,65.9%,76.8%,70%,105%,81.4%,66.3%,58.7,67.8%,52.7%,74.5%,
Clc1ccc(C2CC(c3cccc(Nc4ccncc4)c3)=NN2c2ccccc2)cc1 (configuration not stated),-48.4% (active),-9.64% (active),76.2%,79.7%,-11.4% (active),93.9%,25.6%,9.8% (active),83.7%,89.8%,76.6%,63.2%,57.4%,78.1%,52.6%,,36.7%,-6.03% (active),68.6%,
COc1ccccc1OCC(=O)N1CCCCCC1,103%,95.2%,91.4%,96.2%,95.3%,99.4%,93.6%,101%,,89.6%,103%,92%,96.1%,105%,,,101%,86.9%,100%,
O=S(=O)(O)c1cc(O)c2c(N=Nc3ccc(Nc4ccccc4)c4c(S(=O)(=O)O)cccc34)cc(S(=O)(=O)O)cc2c1,99.1%,107%,96.2%,103%,102%,105%,96.5%,111%,99.7%,103%,99.2%,74.3%,106%,98.5%,99.4%,,108%,110%,109%,
CCCCN(CCCC)CCc1c(C)cc(C)c(CCN(CCCC)CCCC)c1O,36.7%,11.9%,82.8%,22.8%,24.6%,3.34% (active),28.2%,23.2%,1.41% (active),14.4%,22.9%,28.4%,37.4%,29.3%,39.7%,,26.6%,16.2%,0.474% (active),
COc1ccc(-c2nc(N/N=C/c3c[nH]c4ccccc34)nc(N3CCOCC3)c2C#N)cc1,44.1%,51.4%,61.6%,109%,58.7%,106%,102%,41.3%,97.8%,99.8%,92.2%,63.7%,104%,76.1%,98%,51.2,56.9%,55.6%,101%,
O=C(Nc1ccccc1)Oc1ccccc1-c1ccccc1,102%,96.5%,75.5%,99.5%,,93.2%,95.2%,107%,93.2%,96.5%,98.5%,57.7%,94.1%,99.9%,88.2%,75.3,95.8%,,97.9%,80.4
CCOC(=O)c1c(C)nc2c(c1N)C(=O)C(=O)N2Cc1ccc(C(F)(F)F)cc1,24.1%,65.1%,62.2%,59.3%,41%,42.8%,54.1%,74.8%,,79.5%,74.1%,54.1%,107%,69.7%,,72.6,,60.1%,66.7%,
CC(C)CN(C(=O)c1ccc(Cl)cc1)c1c(N)n(CC(C)C)c(=O)[nH]c1=O,111%,111%,88.4%,96.6%,98.8%,88.7%,102%,107%,,106%,87.8%,98.2%,125%,101%,50.2%,108,93.1%,97.2%,37.6%,
O=C1NC(=S)NC(=O)C1=Cc1cn(Cc2ccccn2)c2ccccc12,42.9%,72.2%,52.8%,53.4%,31.5%,70.5%,27.1%,73.4%,89.7%,84.7%,66.6%,59.2%,72.7%,82.2%,7.91% (active),,31.3%,66%,,
O=C(Nc1ccc2cc3ccc(NC(=O)N4CCCCCC4)cc3nc2c1)N1CCCCCC1,-47.4% (active),-36.2% (active),-88.4% (active),1.3% (active),-58.8% (active),-66.6% (active),-85% (active),-82.1% (active),-69% (active),-41% (active),-57.6% (active),-85.4% (active),-62.3% (active),-93.6% (active),-64.7% (active),,8.09% (active),-21.2% (active),-94.4% (active),
c1ccc(-c2nnc(Nc3ccc4c(c3)OCCO4)o2)c(NCc2ccncc2)c1,6.86% (active),0.34% (active),22.6%,28.4%,20.5%,20.7%,23.6%,63.3%,4.04% (active),35.4%,27.5%,30.2%,50.9%,23.4%,21.1%,10,20.4%,21.1%,-50% (active),
O=S(=O)(NCCNc1nccc(-c2c(-c3ccc(F)c(O)c3)nc3sccn23)n1)c1ccccc1,92.3%,64.6%,137%,113%,98.8%,-0.791% (active),27.7%,16.8%,12.7%,101%,64.1%,49.9%,138%,57.5%,54.6%,,37.2%,52.8%,,
O=C1Nc2cc(-c3ccncc3)ccc2/C1=C/c1ccc[nH]1,72.3%,88.8%,89.3%,97%,91.7%,111%,98.8%,69.6%,106%,46.9%,99.5%,73.7%,95.7%,54%,87.9%,,104%,96.4%,77.9%,
CCCCCCN(C)Cc1ccc(OCCOc2ccc(CN(C)CCCCCC)cc2)cc1,5.57% (active),1.29% (active),28.8%,27.9%,7.97% (active),-11.5% (active),-95.3% (active),-68.7% (active),-40.8% (active),55.3%,40.1%,-5.75% (active),31.6%,35.1%,27.2%,,13.3%,-4.95% (active),,
